# Source: PubChem BioAssay (National Center for Advancing Translational Sciences (NCATS))
# The list is not random: actives were taken first. Their share in the collection is about 1.6%.
# FUS suppressor: FUS proteinopathy suppression in yeast | S. cerevisiae FUS-expressing, growth rescue, OD600, 24 h | Potency, µM (highest dose often 76.6 µM), actives largely listed as activators | hit rate 0.24% among 390,000;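 also: plate controls were DMSO vehicle for no effect and reference control for full effect; nearly all actives have a fitted effect of over 55% in size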
#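 Read-out: OD at 600 nm after 24hr at 30C, reporting rescue of FUS-induced yeast toxicity. Cells at OD 0.005 in galactose (2%) minimal medium; compounds tested in a dilution series; CP55940 titration from 92uM final as control.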
# Mito fusion act: blocks mitochondrial division or promotes mitochondrial fusion; S. cerevisiae fusion-defective mutant growth rescue, CellTiterGlo 48 h; Potency, µM (doses to about 46.1 µM), for inactives: top-dose growth rescue (activation), usual class: activators; hit rate 0.23% among 320,000; AID 485298; also: % of control where 0% means no effect; nearly all actives have a fitted effect of over 45% in size
#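 Temperature-sensitive fusion-defective S. cerevisiae (e.g. fzo1-1, mgm1-5) were grown with compound in YPEG medium (3% ethanol, 3% glycerol) for 48 hours at 37C. Growth rescue was measured as viability by CellTiterGlo luminescence after 10 minutes at ambient.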
# gsp antag: gsp mutant antagonism. gsp-mutant cells, cAMP HTRF, 30 min. Potency, µM (titrated, usually from 76.9 µM), for the others: top-dose activity change, negative = inhibition, hits mostly inhibitors. hit rate 0.4% among 340,000; calls by dose curve; cell line not stated here;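 also: intracellular cAMP measured with PDE inhibitor Ro 20-1724 present during compound exposure; % is scaled to controls: 0 for no effect and ±100 for the full control effect; nearly all actives have a fitted effect of over 65% in size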
#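 Cells in G418 medium, seeded 16-24 h, 37C; buffer exchange to DPBS + 1 mM CaCl2, 0.5 mM MgCl2, 0.05% BSA; cpds in DMSO + […] (300 uM stock), 30 min 37C; HTRF cAMP detection.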
# gsp agonist: agonists of gsp mutant (McCune-Albright syndrome); gsp mutant cells, cAMP HTRF, 30 min; Potency, µM (titrated, usually from 76.9 µM), inactives show top-dose activation (cAMP increase), usual class: activators; hit rate 0.13% among 340,000; active = well fitted activation curve with a large enough effect; inconclusive = small, poorly fitted or top-dose-only effect, or another doubt; inactive = no such curve, though single readings can be large or run the other way; cell line not stated here;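 also: phosphodiesterase inhibitor Ro 20-1724 added with compounds to block cAMP breakdown; nearly all actives have a fitted effect of over 60% in size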
#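 Cells stably selected in G418 were plated at 2000/well, grown 16-24 hr, then given compounds in DMSO with the PDE inhibitor […] (300 uM solution added) for 30 min at 37C; cAMP was read by HTRF.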
# ALOX12 inh: blocks human arachidonate 12S-lipoxygenase; P18054; purified 12hLO, xylenol orange hydroperoxide absorbance; Potency, µM (highest dose often 108 µM), inactives show top-dose activity change, negative = inhibition, actives largely listed as inhibitors; hit rate 1.1% among 580,000; also: % is scaled to controls: 0 for no effect and ±100 for the full control effect
# Target sequence (P18054 whole entry, looked up): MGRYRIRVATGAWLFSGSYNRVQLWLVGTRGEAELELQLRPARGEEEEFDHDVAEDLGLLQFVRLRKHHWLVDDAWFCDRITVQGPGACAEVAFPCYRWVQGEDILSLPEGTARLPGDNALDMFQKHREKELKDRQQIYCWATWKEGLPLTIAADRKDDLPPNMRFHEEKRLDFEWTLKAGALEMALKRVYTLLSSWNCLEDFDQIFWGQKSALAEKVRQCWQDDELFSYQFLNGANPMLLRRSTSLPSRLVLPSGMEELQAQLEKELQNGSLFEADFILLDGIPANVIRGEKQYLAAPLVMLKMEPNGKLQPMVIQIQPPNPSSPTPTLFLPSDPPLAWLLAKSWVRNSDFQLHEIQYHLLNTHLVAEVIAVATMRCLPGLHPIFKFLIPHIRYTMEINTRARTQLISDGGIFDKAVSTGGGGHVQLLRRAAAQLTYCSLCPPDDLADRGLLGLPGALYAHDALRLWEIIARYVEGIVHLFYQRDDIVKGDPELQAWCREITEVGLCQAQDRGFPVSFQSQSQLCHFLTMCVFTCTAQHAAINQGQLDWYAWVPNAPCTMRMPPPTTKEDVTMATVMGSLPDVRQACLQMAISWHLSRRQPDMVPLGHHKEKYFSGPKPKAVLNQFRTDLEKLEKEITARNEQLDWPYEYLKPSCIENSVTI
#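 Purified human 12hLO at 150 nM in 25 mM Hepes, 0.01% Triton X-100, pH 7.0, preincubated 15 min at room temperature with compound. Reaction started with 40 uM arachidonic acid, 30 min at room temperature. Hydroperoxide measured by Fe-xylenol orange, 573/405 nm absorbance ratio.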
# * marks the source's active call; other numbers are inactive results; i = inactive; ? = inconclusive; / = not tested or not shown; ! = not active in a repeat; [ ] = remark or other dose. Unless noted, calls follow the shape of the dose curve; as a rule, active = well fitted curve in the direction sought with a large enough effect; inconclusive = small, poorly fitted or top-dose-only effect, or another doubt; inactive = no such curve, though single readings can be large; an effect the other way counts as inactive or inconclusive. Potency is read from the fitted curve at half-maximal effect.
SMILES,FUS suppressor,Mito fusion act,gsp antag,gsp agonist,ALOX12 inh
CCOC(=O)c1cnc2ccc(OCC)cc2c1Nc1ccccc1OC,/,/,/,/,0%
CC(=O)N1C(=O)/C(=C2\SC(=S)N(NS(=O)(=O)c3ccc(C)cc3)C2=O)c2ccccc21,i,2%,-5%,17%,45µM*
CCC(Oc1ccccc1F)C(=O)Nc1ccc(OC)c2ncccc12 (configuration not stated),/,/,/,/,20%
COc1cccc(-c2sc3ccc(OC)cc3c2-c2ccc(OCCN(C)C)cc2)c1,32µM*,/,14%,/,?
O=C(OCc1nc2ccccc2o1)c1ccccc1,/,/,/,/,-21%
c1ccc(-c2csc(Nc3ccc4c(c3)OCO4)n2)cc1,i,/,/,/,3.5µM*!
CC(C)OCCCn1c(SCC(=O)Nc2ccccc2C(F)(F)F)nc2nccnc2c1=O,i,5%,11%,40µM*,1%
O=C(c1cccs1)N1CCN(c2nnc(-c3ccccc3)c3ccccc23)CC1,i,27%,-49%,-2%[15.4 µM],0%
O=C(Nc1cccnc1)Nc1ccc(Br)cc1Cl,i,?,-7%,-15%,16µM*
Oc1c(Cl)cc(Cl)c2cccnc12,i,?,9%,?,20µM*!
O=C(O)c1ccc(NC2=C(Cl)C(=O)c3ccccc3C2=O)cc1,i,?,28µM*,?,-21%
Cc1cc(/C=C2\SC(=S)N(C)C2=O)c(C)n1-c1ccccc1O,i,/,35µM*,26%,?
O=C(NCc1nc2ccccc2[nH]1)C1=C[C@H](C2CCCCC2)C[C@H](OCc2ccc(CO)cc2)O1,20µM*,-1%,-23%,18%,-14%
CC(C)C(=O)NC(=S)Nc1ccccc1N1CCN(C(=O)c2ccc(Cl)cc2)CC1,i,-2%,-25%,20%,45µM*
Cc1ccc(C(=O)Nc2ncc([N+](=O)[O-])s2)cc1,i,-12%,25µM*,7%,-8%
CC(C)c1ccc(NC(=O)c2ccc3c(c2)C(=O)N(Cc2cccnc2)C3=O)cc1,?,-2%,35µM*,?,?
O=C(c1ccc(Br)cc1)N(C1CCCCC1)C1CCCCC1,/,/,/,/,21%
CN(C)c1cccc(C(=O)NNc2c(Cl)cc(Cl)cc2Cl)c1,/,/,/,/,5µM*
O=C1CN(C(=O)COc2ccc(Cl)cc2Cl)C(c2ccccc2)c2cc(F)ccc2N1 (configuration not stated),32µM*,/,/,/,-15%
C/C(=N\NC(=S)Nc1ccc(C)c(C)c1)c1ccc(N2CCOCC2)cc1,i,0%,-15%,2%,35µM*
COc1ccc(NC(=O)c2ccc3c(c2)N(S(=O)(=O)c2ccccc2)CC3)cc1,/,/,/,/,3%
CCCn1nc(C)cc1CN(C)c1ccc(NC(=O)c2ccc(OC)cc2)cc1C(=O)O,/,/,/,/,4.5µM*
O=C(/C=C/c1ccc(Br)cc1)c1cc2ccccc2oc1=O,/,/,/,/,11%
Cc1ccc(/C=C2\SC(N3CCN(C(c4ccccc4)c4ccccc4)CC3)=NC2=O)o1,/,0%,-15%,-37%,3.5µM*
Cc1cc(Cl)ccc1NC(=S)NCCC(c1ccccc1)c1ccccc1,i,?,?,-21%,?
SMILES,FUS suppressor,Mito fusion act,gsp antag,gsp agonist,ALOX12 inh
COc1ccc(C(=O)OCC(=O)NC2CCCCC2)cc1F,/,/,/,/,-45%
COc1nc2ccccc2nc1N1CCC(C(=O)Nc2c(F)cccc2F)CC1,/,/,/,/,2%
CCCNC(=O)CN1CCN(c2ccc(NC(=O)c3ccc(OC)cc3)cc2C(=O)O)CC1,i,/,/,/,?
CCOC(=O)c1sc(NC(=O)c2ccc(F)c(S(=O)(=O)N3CCCCC3)c2)cc1C,/,/,/,/,39%
CCOc1ccc(-n2c(SCC(=O)Nc3ccc(CC)cc3)nc3[nH]ncc3c2=O)cc1,/,/,/,/,3%
Cc1ccc(-c2cc(C(=O)Nc3cccc(S(=O)(=O)N(C)C)c3)c3ccccc3n2)o1,i,-7%,9%,-13%[15.4 µM],6.3µM*
CCOC(=O)c1cnc2c(C)c(Cl)ccc2c1NCCCN1CCOCC1,i,-18%,-9%,1%,45µM*
CCn1c(=O)c2c(n3c(=S)[nH]nc13)-c1ccccc1CC21CCCCC1,i,0%,-8%,-7%,14µM*
Cn1c(=O)c(C(=O)COC(=O)c2cc(-c3ccco3)nc3ccccc23)c(N)n(CC2CC2)c1=O,/,-3%,/,/,/
CCn1c(SCC(=O)Nc2nccs2)nnc1-c1ccc(S(=O)(=O)N2CCCCCC2)cc1,i,-3%,40µM*,20%,0%
CC(C)(Cc1ccc(O)cc1)NC(=O)CC(=O)N/N=C/c1ccc(Cl)cc1,i,-1%,12%,-1%,8.9µM*
